According to PubChem BioAssay (NCI):
Several values for one entry are separate records, joined by “and”; a condition that tells them apart may be missing. Equal values may be shown once. About 79,000 compounds went through this panel and 15% of them were active in at least one assay; those are over-represented in the sample as a whole. A structure can be active in one record and inactive in another. Activity calls are given as the source filed them. Rule as the data show it: active = growth inhibition above about 70%; inactive = the rest.

Tests used:
[1] = NCI Yeast Anticancer Drug Screen. Data for the mlh1 strain (AID 171);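 also: 0% = growth of vehicle-treated control cultures of the same strain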; settings: S. cerevisiae mlh1 strain growth inhibition, stronger effect = higher value
How it was run: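 Growth of the mutant yeast strain after compound exposure, expressed as inhibition relative to vehicle-only controls.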

[2] = NCI Yeast Anticancer Drug Screen. Data for the sgs1 strain (AID 173);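 also: 0% = growth of vehicle-only control cultures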; settings: S. cerevisiae sgs1 mutant, stronger effect = higher value
How it was run: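 Growth of a yeast strain bearing a defined genetic alteration is measured after compound treatment. Inhibition is expressed relative to vehicle-only controls.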

[3] = NCI Yeast Anticancer Drug Screen. Data for the mlh1 rad18 strain (AID 175); settings: S. cerevisiae mlh1 rad18 strain growth inhibition, stronger effect = higher value
How it was run: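 Read-out is yeast growth inhibition, calculated against vehicle-only controls. The compound was applied to a strain engineered with DNA damage repair alterations.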

[4] = NCI Yeast Anticancer Drug Screen. Data for the rad18 strain (AID 177); settings: S. cerevisiae rad18 mutant growth inhibition, stronger effect = higher value
How it was run: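 Growth of the mutant yeast strain after compound exposure, normalised to vehicle-only cultures.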

[5] = NCI Yeast Anticancer Drug Screen. Data for the rad52 strain (AID 147);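 also: 0% = growth of vehicle-treated control cultures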; settings: S. cerevisiae rad52 mutant growth inhibition, stronger effect = higher value
How it was run: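 Compounds are applied to a genetically defined yeast strain lacking normal DNA damage repair, and inhibition of growth is expressed relative to cultures given vehicle only.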

[6] = NCI Yeast Anticancer Drug Screen. Data for the wt1 strain (AID 149);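 also: 0% = growth of vehicle-treated wt1 cultures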; settings: S. cerevisiae wt1 strain (SPY 50644) growth inhibition, stronger effect = higher value
How it was run: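 wt1 yeast, compound-treated; % growth inhibition vs vehicle control.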

[7] = NCI Yeast Anticancer Drug Screen. Data for the rad50EPP+ strain (AID 151);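 also: 0% = growth of vehicle-treated control cultures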; settings: S. cerevisiae rad50 mutant strain, stronger effect = higher value
How it was run: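 Compounds were applied to the rad50EPP+ yeast strain, which bears a defined DNA repair alteration, and growth inhibition was determined relative to vehicle-treated cultures.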

[8] = NCI Yeast Anticancer Drug Screen. Data for the mgt1 strain (AID 153); settings: S. cerevisiae mgt1 mutant growth inhibition, stronger effect = higher value
How it was run: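 Strain: mgt1 yeast, one of a set carrying defined DNA damage repair or cell cycle control alterations. Compound-treated growth compared with vehicle.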

[9] = NCI Yeast Anticancer Drug Screen. Data for the rad50 strain (AID 155);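 also: 0% = growth of vehicle-only cultures of the same strain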; settings: S. cerevisiae rad50 strain growth inhibition, stronger effect = higher value
How it was run: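 Genetically altered yeast (DNA repair pathway); compound treatment; growth inhibition vs vehicle ctrl.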

[10] = NCI Yeast Anticancer Drug Screen. Data for the mec2-1 strain (AID 157); settings: S. cerevisiae mec2-1 strain, stronger effect = higher value
How it was run: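 Strain: mec2-1 (DNA repair/cell cycle alteration). Compound exposure, then growth measured; inhibition expressed relative to vehicle.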

[11] = NCI Yeast Anticancer Drug Screen. Data for the sgs1 mgt1 strain (AID 161);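 also: 0% = growth of cultures given vehicle only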; settings: S. cerevisiae sgs1 mgt1 strain, stronger effect = higher value
How it was run: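 Test agents were incubated with a DNA-repair-mutant yeast strain. Growth was then read and compared against vehicle-treated controls.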

[12] = NCI Yeast Anticancer Drug Screen. Data for the CLN2oe strain (AID 163);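 also: 0% = growth of vehicle-only control cultures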; settings: S. cerevisiae CLN2oe strain, stronger effect = higher value
How it was run: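 Growth of a genetically modified yeast strain is measured after compound exposure and compared with cultures given vehicle alone.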

[13] = NCI Yeast Anticancer Drug Screen. Data for the cln2 rad14 strain (AID 165);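 also: 0% = growth equal to vehicle treated cultures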; settings: S. cerevisiae cln2 rad14 strain, stronger effect = higher value
How it was run: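 Compounds are applied to the cln2 rad14 yeast strain, and growth is then compared with that of vehicle-treated cultures to give inhibition.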

[14] = NCI Yeast Anticancer Drug Screen. Data for the bub3 strain (AID 167); settings: S. cerevisiae bub3 mutant strain, stronger effect = higher value
How it was run: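 Yeast carrying a defined mutation is treated with each compound, and growth is compared with that of vehicle-exposed cells to give inhibition.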

[15] = NCI Yeast Anticancer Drug Screen. Data for the wt2 strain (AID 169);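 also: 0% = growth of vehicle-treated yeast cultures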; settings: S. cerevisiae wt2 strain growth inhibition, stronger effect = higher value
How it was run: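 This strain belongs to a panel of yeast strains with defined genetic alterations in DNA damage repair or cell cycle control. Compounds are applied, and growth inhibition is measured against vehicle-treated cultures.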

[16] = at 5.0 µM (retest, dose inferred, filed as 0.5)
[17] = at 50.0 µM (retest, dose inferred, filed as 5.0)

Measured: growth inhibition

O=C1N=C2SC=C(NC(=S)Nc3ccccc3)N2NC12c1ccccc1-c1ccccc12
active: [1]; at 100.0 µM 81% | [2]; at 33.0 µM 81% | [2]; at 100.0 µM 90% | [4]; at 100.0 µM 77%
inactive: [1]; at 33.0 µM 59% | [2]; at 1.2 µM 10% | [2]; at 3.7 µM 15% | [2]; at 11.0 µM 28% | [3]; [16] -10% | [3]; [17] 41% | [3]; at 50.0 µM 69.7% | [4]; at 1.2 µM 14% | [4]; at 3.7 µM 19% | [4]; at 11.0 µM 24% | [4]; at 33.0 µM 49%

O=[N+]([O-])c1cc[n+]([O-])cc1
46.1% (inactive) and 83.2% (active): [9]; at 50.0 µM
inactive: [5]; at 1.2 µM -3% | [5]; at 3.7 µM 2% | [5]; at 11.0 µM 4% | [5]; at 33.0 µM 32% | [6]; at 1.2 µM -6% | [6]; at 3.7 µM -6% | [6]; at 11.0 µM -10% | [6]; at 33.0 µM -14% | [7]; at 1.2 µM 1% | [7]; at 3.7 µM 11% | [7]; at 11.0 µM 12% | [7]; at 33.0 µM 48% | [8]; at 1.2 µM -1% | [8]; at 3.7 µM -4% | [8]; at 11.0 µM -3% | [8]; at 33.0 µM -16% | [9]; at 1.2 µM -6% | [9]; at 3.7 µM -6% | [9]; [16] -158% and 4% | [9]; at 11.0 µM -1% | [9]; at 33.0 µM 58% | [9]; [17] 66% and 60% | [10]; at 1.2 µM 4% | [10]; at 3.7 µM -2% | [10]; [16] -52% and 2% | [10]; at 11.0 µM 0% | [10]; at 33.0 µM -2% | [10]; [17] -19% and 38% | [10]; at 50.0 µM 52% and 57.5% | [11]; [16] -62% and -8% | [11]; [17] 40% and 54% | [12]; at 1.2 µM -3% | [12]; at 3.7 µM -4% | [12]; at 11.0 µM -2% | [12]; at 33.0 µM 5% | [13]; [16] -61% and -3% | [13]; [17] -19% and 19% | [13]; at 50.0 µM 50.1% and 7.4% | [14]; at 1.2 µM -12% | [14]; at 3.7 µM -8% | [14]; [16] -68% and 5% | [14]; at 11.0 µM 2% | [14]; at 33.0 µM 22% | [14]; [17] 13% and 33% | [14]; at 50.0 µM 9.95% and 68% | [15]; at 1.2 µM -3% | [15]; at 3.7 µM -2% | [15]; at 11.0 µM -3% | [15]; at 33.0 µM -11% | [1]; at 1.2 µM 3% | [1]; at 3.7 µM -6% | [1]; at 11.0 µM -3% | [1]; at 33.0 µM -3% | [2]; at 1.2 µM -2% | [2]; at 3.7 µM -3% | [2]; at 11.0 µM -8% | [2]; at 33.0 µM 33% | [3]; [16] -136% and 0% | [3]; [17] 33% and 53% | [4]; at 1.2 µM -2% | [4]; at 3.7 µM 0% | [4]; at 11.0 µM 3% | [4]; at 33.0 µM 16%
active: [5]; at 100.0 µM 98% | [6]; at 100.0 µM 99% | [7]; at 100.0 µM 98% | [8]; at 100.0 µM 99% | [9]; at 100.0 µM 99% | [10]; at 100.0 µM 99% | [12]; at 100.0 µM 98% | [14]; at 100.0 µM 99% | [15]; at 100.0 µM 99% | [1]; at 100.0 µM 99% | [2]; at 100.0 µM 99% | [4]; at 100.0 µM 98%
26.7% (inactive) and 86.5% (active): [11]; at 50.0 µM
26.8% (inactive) and 87.5% (active): [3]; at 50.0 µM

C=C(C(=C)n1nnc(C(=O)OC)c1C(=O)OC)n1nnc(C(=O)OC)c1C(=O)OC
inactive: [5]; at 1.2 µM 0% | [5]; at 3.7 µM 2% | [5]; at 11.0 µM 3% | [5]; at 33.0 µM 0% | [5]; at 100.0 µM 0% | [6]; at 1.2 µM -1% | [6]; at 3.7 µM 0% | [6]; at 11.0 µM 1% | [6]; at 33.0 µM 0% | [6]; at 100.0 µM 1% | [7]; at 1.2 µM 0% | [7]; at 3.7 µM -1% | [7]; at 11.0 µM -1% | [7]; at 33.0 µM -2% | [7]; at 100.0 µM 0% | [8]; at 1.2 µM 0% | [8]; at 3.7 µM 5% | [8]; at 11.0 µM 0% | [8]; at 33.0 µM -1% | [8]; at 100.0 µM -3% | [9]; at 1.2 µM 0% | [9]; at 3.7 µM 1% | [9]; [16] 3% | [9]; at 11.0 µM 0% | [9]; at 33.0 µM 0% | [9]; [17] 2% | [9]; at 50.0 µM 27.1% | [9]; at 100.0 µM -2% | [10]; at 1.2 µM -5% | [10]; at 3.7 µM -5% | [10]; [16] -1% | [10]; at 11.0 µM -3% | [10]; at 33.0 µM -2% | [10]; [17] -1% | [10]; at 50.0 µM 51.9% | [10]; at 100.0 µM -5% | [11]; [16] 10% | [11]; [17] -3% | [11]; at 50.0 µM 51% | [12]; at 1.2 µM -2% | [12]; at 3.7 µM -1% | [12]; at 11.0 µM -4% | [12]; at 33.0 µM 0% | [12]; at 100.0 µM -4% | [13]; [16] -3% | [13]; [17] -2% | [13]; at 50.0 µM 53.2% | [14]; at 1.2 µM -1% | [14]; at 3.7 µM -3% | [14]; [16] 2% | [14]; at 11.0 µM -3% | [14]; at 33.0 µM -5% | [14]; [17] 2% | [14]; at 50.0 µM 66.4% | [14]; at 100.0 µM -4% | [15]; at 1.2 µM -1% | [15]; at 3.7 µM -1% | [15]; at 11.0 µM 1% | [15]; at 33.0 µM -1% | [15]; at 100.0 µM 0% | [1]; at 1.2 µM -1% | [1]; at 3.7 µM -2% | [1]; at 11.0 µM 0% | [1]; at 33.0 µM 0% | [1]; at 100.0 µM 0% | [3]; [16] -2% | [3]; [17] 48% | [3]; at 50.0 µM 59.5%
